From PubChem BioAssay
B2AR ag – activates human beta-2 adrenergic receptor causing internalization | P07550 | response, % (concentration not given with the values) | Am2.2-beta2AR cells, FAP receptor internalization, flow cytometry | 0.43% of 340,000 active;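 active means response above a set limit, near 3 SD of response in nonfluorescent compounds, cut at about 42% in these data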
NTR1 agonist – activates human neurotensin receptor 1 | P30989 | NTR1-U2OS beta-arrestin-GFP spot imaging, agonist mode | activation, % at 20 µM | 0.17% of 330,000 active | AID 493036;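 active means activation at or above 40% of the spot to cytoplasm intensity ratio, with at least 20 cells analyzed; inconclusive means wells under 20 cells, flagged as cytotoxic or low count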;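 further: 0% = DMSO without peptide and 100% = 100 nM NTR1 peptide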
Target sequence (P30989 whole entry, looked up): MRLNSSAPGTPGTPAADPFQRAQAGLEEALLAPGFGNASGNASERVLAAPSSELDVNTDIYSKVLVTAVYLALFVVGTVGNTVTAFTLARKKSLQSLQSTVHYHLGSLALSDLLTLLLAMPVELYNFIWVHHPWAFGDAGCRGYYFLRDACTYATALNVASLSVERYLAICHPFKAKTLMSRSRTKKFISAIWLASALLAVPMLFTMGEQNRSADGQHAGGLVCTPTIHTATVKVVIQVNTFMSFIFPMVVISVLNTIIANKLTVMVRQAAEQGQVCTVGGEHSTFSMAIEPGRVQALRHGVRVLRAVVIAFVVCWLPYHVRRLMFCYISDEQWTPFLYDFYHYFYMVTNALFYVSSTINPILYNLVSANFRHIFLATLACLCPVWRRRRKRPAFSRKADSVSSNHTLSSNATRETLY
VLA-4 inh – inhibition in a human VLA-4 binding assay; P13612; VLA-4 expressing cells, ligand binding flow cytometry; inhibition, % (about 7 µM as worked out from the volumes in the protocol); 0.2% of 330,000 active; AID 2557; in the data active means inhibition above about 50%
GRK2 aptamer HTS – blocks RNA aptamer binding to human GRK2; P25098; bead flow cytometry, FAM-aptamer displacement from GRK2; inhibition of aptamer binding, % at 10 µM; 0.59% of 330,000 active; AID 488847;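 active means inhibition of aptamer binding above 40%, roughly 3 SD of noise, on plates passing a quality check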;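 further: median bead fluorescence of bound FAM aptamer so fluorescent compounds give negative values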
A1 inh – inhibitors of the anti-apoptotic protein A1, read as caspase activation | 0.066% of 330,000 active | caspase activation, % (concentration not given with the values) | AID 2462 | MEF A1-2A-BIM cells, Caspase-Glo 3/7 luminescence, 3 h; percent of clofoctol response, vehicle zero;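 active means over half of replicate activation scores above 10%, or exactly half above 10 with the replicate mean above 10; inconclusive means replicate mean below 10 yet half the replicates above 10; inactive means over half of replicates below 10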
* marks the source's active call; other numbers are inactive results; u = inconclusive; x = no result given; ! = a repeat was not active. Shown are actives, neighbours in structure and some others; about 1.3% of the full set was active somewhere.

SMILES	B2AR ag	NTR1 agonist	VLA-4 inh	GRK2 aptamer HTS	A1 inh
S=c1nc(NCCc2ccccc2Cl)c2ccccc2[nH]1	-13	10	26	0	-1
Cc1cc(C)nc(NNS(=O)(=O)c2c(F)cc(F)cc2Br)n1	-5	0	2	0	0
CC(C)(C)c1nnc(N/N=C/c2ccc(Br)cc2)n(N)c1=O	70*	0	32	0	1
Cc1cc(N/N=C/c2ccc(O)cc2)nc(NS(=O)(=O)c2ccccc2)n1	-3	0	-1	74*	0
CC1=C/C(=C\c2ccc(Br)o2)C(=O)O1	8	1	24	96*	0
Cc1nn(-c2ccccc2)c(Cl)c1/C=N/NC(=O)c1cccnc1	50*	-1	0	0	0
COc1ccc(Cl)cc1C(=O)Nn1c(-c2cccs2)nc2ccccc2c1=O	68*	-2	11	2	1
Cn1c(=O)c(C(=O)NNC(=O)c2ccc(Br)cc2)c(O)c2ccccc21	-3	-1	1	47*	0
COc1ccc(C(=O)COC(=O)CCCC(=O)NC2CCCCC2)cc1	-9	-1	0	4	-1
CCOP(=O)(OCC)C(NC(=O)C(F)(F)F)c1ccccc1 (stereo unspecified)	5	1	21	64*	1
COc1ccc(CC(=O)N(C)C2CCCCC2)cc1S(=O)(=O)N1CCOCC1	1	-2	9	2	0
O=C(/C=C/c1ccc2c(c1)OCO2)NCCSCc1cccc(Cl)c1	44*	2	10	2	-1
COc1cc2c(O)c3c(c(-c4ccc5c(c4)OCO5)c2cc1OC)C(=O)OC3	45*	8	13	2	-1
O=C(NC1CCCC1)C(c1cccnc1)N(Cc1ccccc1)C(=O)c1csnn1 (stereo unspecified)	-9	-1	3	1	0
CC(C)CCN(C(=O)Cc1ccc(Cl)c(Cl)c1)c1c(N)n(Cc2ccccc2)c(=O)[nH]c1=O	-1	15	-1	2	12*
N#C/C(=C\c1cccs1)C(=O)c1ccccc1Cl	54*	35	13	0	1
CCOc1ccc2nc(N/C(N)=N/C(=S)Nc3ccc(C)c(C)c3)nc(C)c2c1	-6	5	-6	94*	0
CCOC(=O)Cn1cnc(C)c1	0	x	x	x	x
CSc1ccc(/C=C/C(=O)OCC(=O)N2CCN(c3ccccc3)CC2)cc1	1	x	x	x	x
COc1ccc(C)c2sc(=NC(=O)c3cccc(N4C(=O)CCC4=O)c3)n(C)c12	27	6	7	2	-11
CCn1cnc2cc(NCc3ccc(C)cc3)ccc21	-1	1	-4	2	-2
COc1ccc(C)cc1NC(=O)COC(=O)C1COc2ccccc2O1 (stereo unspecified)	1	1	16	0	0
COc1ccccc1NS(=O)(=O)c1ccc(O)c(NC(=S)NCC2CCCO2)c1 (stereo unspecified)	12	0	-1	0	1
O=C(NCc1ccc(/C=N\NC(=O)C(=O)Nc2ccccc2Br)o1)C(=O)Nc1ccccc1	-3	1	2	1	11*
O=C1CCC(=O)N1OCCCCOc1ccccc1	0	1	7	42*	-1
SMILES	B2AR ag	NTR1 agonist	VLA-4 inh	GRK2 aptamer HTS	A1 inh
CCCC(=O)N1CCN(c2ccc(NC(=O)c3cc4ccccc4o3)cc2Cl)CC1	27	45*	-9	3	-1
O=c1c(-c2nn[nH]n2)coc2ccc(Cl)cc12	-1	2	14	0	0
CN(Cc1ccc(OC(F)F)cc1)C(=O)c1ccc2c(=O)n3c(nc2c1)CCC3	-6	1	3	0	0
COc1ccc(C(=O)/C=C2/C(=O)Nc3ccccc32)cc1	45*	28	-148	1	2
C[C@@H]1CCCCCCCCC(=O)OCCN(C(=O)OC(C)(C)C)[C@H](C)CCCCCCCCC(=O)OCCN(C(=O)OC(C)(C)C)[C@H](C)CCCCCCCCC(=O)OCCN1C(=O)OC(C)(C)C	x	0	5	3	0
CNC(=O)/C(C#N)=C/c1c(N(Cc2ccccc2)Cc2ccccc2)nc2c(C)cccn2c1=O	60*	x	-36	3	1
COc1cc(NC(=O)c2ccc(Br)cc2)c(OC)cc1NC(=O)c1ccccc1	-1	0	15	0	1
COc1ccc(CCNc2nc(-c3cccnc3)nc3ccccc23)cc1OC	21	6	-20	0	-1
O=c1[nH]c(NNC(=S)NC2CCCCC2)nc2c1C1(CCCC1)Cc1ccccc1-2	68*	12	1	0	1
CCCCOc1ccc(Br)cc1/C(C)=N/NC1=NCCN1	48*	2	-5	0	-1
CC1=C(C(=O)OC(C)C)C(c2ccccc2Cl)CC(=O)N1 (stereo unspecified)	-8	1	0	3	0
COc1ccc2c(-c3cc4ccc(OCc5ccc(F)cc5)cc4oc3=O)cc(=O)oc2c1	-2	x	-19	0	9.6*
C#CCOCCOCCOCCNc1nc(N2CCN(C(=O)CCCCCCCCCCNC(=O)[C@H]([C@@H](C)CC)n3cc(CCCCN=C(N)N)nn3)CC2)nc(N2CCN(C(=O)CCCCCCCCCCNC(=O)[C@H](CO)n3cc(CCCCCN)nn3)CC2)n1	52*	2	-14	4	0
Cn1c(-c2ccc(F)cc2)cc2onc(-c3c(F)cccc3Cl)c2c1=O	x	10	16	52*	1
O=C(O)CSc1cnc2ccccc2n1	1	-1	-6	0	0
CCn1nc(C(=O)Nc2nc3ccccc3[nH]2)c2ccccc2c1=O	-10	0	-4	2	0
CC1=NNC(=O)/C1=C\c1cn(-c2ccccc2)nc1-c1ccc(F)cc1	108*	x	x	x	x
Cc1c(N=C2C=CC(=O)c3ccccc32)c(=O)n(-c2ccccc2)n1C	44*	x	x	x	x
Cc1[nH]c2ccccc2c1/C=N/NC(=O)c1ccc(N)cc1	-13	1	3	1	0
CCCC1(CCC)NC(=O)N(CC(=O)Nc2ccc(Cl)c(S(=O)(=O)N3CCOCC3)c2)C1=O	8	2	-4	25	0
